# About 410 targets per protein were measured; listed, in parts, are those with the strongest signals and a random draw of the rest.
# Columns and labels:
# Assay in all cases: glycan array binding signal (z-score within array); higher = stronger binding
# Conditions in all cases: glycan notation: IUPAC condensed, linker removed
# GalNAc(b1-3)GlcNAc = target: GalNAc(b1-3)GlcNAc
# Outline: (§1)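 From the Consortium for Functional Glycomics database, 3228 arrays were curated, keeping only those whose protein sequence was available. Binding is given as a within-array Z-score averaged across arrays sharing a protein sequence and across linkers. Negative Z-scores can be read as non-binding.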
# Glc(a1-4)Glc = target: Glc(a1-4)Glc
# Outline: as §1
# GlcA(b1-3)Gal = target: GlcA(b1-3)Gal
# Outline: as §1
# [1] = target: GlcNAc(b1-2)Man(a1-3)[GlcNAc(b1-4)][GlcNAc(b1-2)Man(a1-6)]Man(b1-4)GlcNAc(b1-4)[Fuc(a1-6)]GlcNAc
# Outline: as §1
# [2] = target: GlcNAc(b1-2)[GlcNAc(b1-4)]Man(a1-3)[GlcNAc(b1-4)][GlcNAc(b1-2)[GlcNAc(b1-6)]Man(a1-6)]Man(b1-4)GlcNAc(b1-4)GlcNAc
# Outline: as §1
# [3] = target: GlcNAc(b1-3)Gal(b1-4)GlcNAc(b1-3)Gal(b1-4)GlcNAc(b1-3)Gal(b1-4)GlcNAc(b1-2)[GlcNAc(b1-3)Gal(b1-4)GlcNAc(b1-3)Gal(b1-4)GlcNAc(b1-3)Gal(b1-4)GlcNAc(b1-6)]Man(a1-6)[GlcNAc(b1-3)Gal(b1-4)GlcNAc(b1-3)Gal(b1-4)GlcNAc(b1-3)Gal(b1-4)GlcNAc(b1-2)Man(a1-3)]Man(b1-4)GlcNAc(b1-4)[Fuc(a1-6)]GlcNAc
# Outline: as §1
# [4] = target: GlcNAc(b1-3)Gal(b1-4)GlcNAc(b1-3)[GlcNAc(b1-3)Gal(b1-4)GlcNAc(b1-3)]GalNAc
# Outline: as §1
# [5] = target: GlcNAc(b1-3)Gal(b1-4)GlcNAc(b1-6)[Gal(b1-3)]GalNAc
# Outline: as §1
# GlcNAc(b1-3)Man = target: GlcNAc(b1-3)Man
# Outline: as §1
# [6] = target: GlcNAc(b1-4)GlcNAc(b1-4)GlcNAc
# Outline: as §1
# Kdn(a2-6)Gal(b1-4)GlcNAc = target: Kdn(a2-6)Gal(b1-4)GlcNAc
# Outline: as §1
# [7] = target: Neu5Ac(a2-3)Gal(b1-3)GlcNAc(b1-3)Gal(b1-3)GlcNAc
# Outline: as §1
# [8] = target: Neu5Ac(a2-3)Gal(b1-3)GlcNAc(b1-3)Gal(b1-4)GlcNAc
# Outline: as §1
# [9] = target: Neu5Ac(a2-3)Gal(b1-3)[Fuc(a1-4)]GlcNAc(b1-3)Gal(b1-4)[Fuc(a1-3)]GlcNAc
# Outline: as §1
# [10] = target: Neu5Ac(a2-3)Gal(b1-4)GlcNAc(b1-2)[Neu5Ac(a2-3)Gal(b1-4)GlcNAc(b1-6)]Man(a1-6)[Neu5Ac(a2-3)Gal(b1-4)GlcNAc(b1-2)Man(a1-3)]Man(b1-4)GlcNAc(b1-4)GlcNAc
# Outline: as §1
# [11] = target: Neu5Ac(a2-3)Gal(b1-4)GlcNAc(b1-2)[Neu5Ac(a2-3)Gal(b1-4)GlcNAc(b1-6)]Man(a1-6)[Neu5Ac(a2-3)Gal(b1-4)GlcNAc(b1-2)Man(a1-3)][GlcNAc(b1-4)]Man(b1-4)GlcNAc(b1-4)GlcNAc
# Outline: as §1
# [12] = target: Neu5Ac(a2-3)Gal(b1-4)GlcNAc(b1-3)Gal(b1-4)GlcNAc(b1-3)Gal(b1-4)GlcNAc
# Outline: as §1
# [13] = target: Neu5Ac(a2-3)Gal(b1-4)GlcNAc(b1-6)GalNAc
# Outline: as §1
# [14] = target: Neu5Ac(a2-3)Gal(b1-4)GlcNAc(b1-6)[Gal(b1-3)]GalNAc
# Outline: as §1
# [15] = target: Neu5Ac(a2-6)Gal(b1-4)GlcNAc(b1-2)Man(a1-3)[Neu5Ac(a2-6)Gal(b1-4)GlcNAc(b1-2)Man(a1-6)]Man(b1-4)GlcNAc(b1-4)GlcNAc
# Outline: as §1
# [16] = target: Neu5Ac(a2-6)Gal(b1-4)GlcNAc(b1-2)Man(a1-6)[Gal(b1-4)GlcNAc(b1-2)Man(a1-3)]Man(b1-4)GlcNAc(b1-4)GlcNAc
# Outline: as §1
# [17] = target: Neu5Ac(a2-6)Gal(b1-4)GlcNAc(b1-3)Gal(b1-4)GlcNAc(b1-3)Gal(b1-4)GlcNAc(b1-2)Man(a1-3)[Neu5Ac(a2-6)Gal(b1-4)GlcNAc(b1-3)Gal(b1-4)GlcNAc(b1-3)Gal(b1-4)GlcNAc(b1-2)Man(a1-6)]GalNAc
# Outline: as §1
# [18] = target: Neu5Ac(a2-6)Gal(b1-4)GlcNAc(b1-6)[Gal(b1-3)GlcNAc(b1-3)]Gal(b1-4)Glc
# Outline: as §1
# [19] = target: Neu5Ac(a2-6)GalNAc(b1-4)GlcNAc6S
# Outline: as §1
# [20] = target: Neu5Ac(a2-8)Neu5Ac(a2-3)Gal(b1-3)GalNAc(b1-4)[Neu5Ac(a2-3)]Gal(b1-4)Glc
# Outline: as §1
# [21] = target: Neu5Ac(a2-8)Neu5Ac(a2-8)Neu5Ac(a2-3)[GalNAc(b1-4)]Gal(b1-4)Glc
# Outline: as §1
# [22] = target: Neu5Ac9Ac(a2-6)Gal(b1-4)GlcNAc
# Outline: as §1
# [23] = target: Neu5Gc(a2-6)Gal(b1-4)GlcNAc
# Outline: as §1
# [24] = target: Neu5Gc(a2-8)Neu5Gc(a2-3)Gal(b1-4)GlcNAc(b1-3)Gal(b1-4)GlcNAc
# Outline: as §1
binder,measurement,setting,value
"Gal 4 (Mus musculus), P56470 (protein) MAYVPAPGYQPTYNPTLPYYQPIPGGLNVGMSVYIQGVASEHMKRFFVNFVVGQDPGSDVAFHFNPRFDGWDKVVFNTLQGGKWGSEERKRSMPFKKGAAFELVFIVLAEHYKVVVNGNPFYEYGHRLPLQMVTHLQVDGDLQLQSINFIGGQPLRPQGPPMMPPYPGPGHCHQQLNSLPTMEGPPTFNPPVPYFGRLQGGLTARRTIIIKGYVPPTGKSFAINFKVGSSGDIALHINPRMGNGTVVRNSLLNGSWGSEEKKITHNPFGPGQFFDLSIRCGLDRFKVYANGQHLFDFAHRLSAFQRVDTLEIQGDVTLSYVQI",glycan array binding signal (z-score),GalNAc(b1-3)GlcNAc,-0.272
same,glycan array binding signal (z-score),Glc(a1-4)Glc,-0.244
same,glycan array binding signal (z-score),GlcA(b1-3)Gal,-0.24
same,glycan array binding signal (z-score),[1],-0.278
same,glycan array binding signal (z-score),[2],-0.23
same,glycan array binding signal (z-score),[3],-0.244
same,glycan array binding signal (z-score),[4],-0.255
same,glycan array binding signal (z-score),[5],-0.174
same,glycan array binding signal (z-score),GlcNAc(b1-3)Man,-0.218
same,glycan array binding signal (z-score),[6],-0.23
same,glycan array binding signal (z-score),Kdn(a2-6)Gal(b1-4)GlcNAc,-0.242
same,glycan array binding signal (z-score),[7],0.107
same,glycan array binding signal (z-score),[8],-0.205
same,glycan array binding signal (z-score),[9],-0.234
same,glycan array binding signal (z-score),[10],-0.196
same,glycan array binding signal (z-score),[11],-0.338
same,glycan array binding signal (z-score),[12],-0.231
same,glycan array binding signal (z-score),[13],-0.314
same,glycan array binding signal (z-score),[14],-0.228
same,glycan array binding signal (z-score),[15],-0.226
same,glycan array binding signal (z-score),[16],-0.196
same,glycan array binding signal (z-score),[17],-0.294
same,glycan array binding signal (z-score),[18],-0.295
same,glycan array binding signal (z-score),[19],-0.293
same,glycan array binding signal (z-score),[20],-0.247
same,glycan array binding signal (z-score),[21],-0.227
same,glycan array binding signal (z-score),[22],-0.232
same,glycan array binding signal (z-score),[23],-0.231
same,glycan array binding signal (z-score),[24],-0.309

# Source: the supplement of paper PMC8728848
